From PubChem BioAssay
Hits are enriched below; roughly 3.2% of the tested compounds scored in any of these assays.
GDH-TPI counter-1 = GDH-TPI coupling enzyme inhibitors, primary screen, artefact control for M. tuberculosis FBA inhibitor project, biochemical, absorbance, full deck. GDH-TPI coupled enzyme counterscreen, NADH absorbance. hit rate 1.2% among 360,000. inhibition, % at 4.8 µM. AID 588335, 2011; in the data active = inhibition above about 30%
TcdB inh = TcdB glycohydrolase inhibitors, primary screen, biochemical, single point, plate reader; TcdB glycohydrolase enzymatic assay; inhibition, % at 9.99 µM; hit rate 0.24% among 350,000; in the data active = inhibition above about 10%
Yp Topo-I inh = Yersinia pestis topoisomerase I inhibitors, primary screen, biochemical, cleavage product accumulation, plate reader, single point; DNA topoisomerase I (Yersinia pestis CO92); Y. pestis Topo-I cleavage product accumulation; activity, % at 10 µM; hit rate 0.064% among 360,000; AID 504884, 2011; in the data active = activity above about 50%, passing the limit was not always enough
PrPC surface inh = inhibitors of human cell surface prion protein PrPC, primary screen, cell-based, TR-FRET; hit rate 0.43% among 370,000; TR-FRET read-out; Major prion protein (Homo sapiens), P04156; inhibition, % at 13.8 µM; in the data active = inhibition above about 24%
FBA Mtb inh = Mtb FBA enzyme inhibitors, primary screen, biochemical, fluorescence, strain H37Rv; Fructose-bisphosphate aldolase (Mycobacterium tuberculosis (strain ATCC 25618 / H37Rv)), …; purified M. tuberculosis FBA, fluorescence read-out; inhibition, % at 1 µM; hit rate 2.3% among 360,000
Target sequence (P9WQA3 whole entry, looked up): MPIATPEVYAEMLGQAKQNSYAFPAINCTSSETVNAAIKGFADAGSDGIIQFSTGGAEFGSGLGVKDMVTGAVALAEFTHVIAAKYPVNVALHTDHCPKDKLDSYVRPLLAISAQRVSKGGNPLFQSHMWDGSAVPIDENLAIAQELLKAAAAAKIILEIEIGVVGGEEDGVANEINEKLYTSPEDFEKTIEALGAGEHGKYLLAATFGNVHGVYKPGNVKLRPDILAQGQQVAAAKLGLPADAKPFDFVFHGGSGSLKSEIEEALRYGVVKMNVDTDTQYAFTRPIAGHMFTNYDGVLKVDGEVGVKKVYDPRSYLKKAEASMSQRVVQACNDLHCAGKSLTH
Mtb FBA inh conf = M. tuberculosis aldolase blockers, biochemical, fluorescence, strain H37Rv, confirmation; hit rate 78% among 5,600; purified M. tuberculosis FBA, fluorescence read-out; AID 651616, 2012; inhibition, % at 1 µM; shares compounds with FBA Mtb inh
GDH-TPI counter-2 = GDH-TPI coupling enzyme inhibitors, artefact control for M. tuberculosis FBA inhibitor project, biochemical, fluorescence, high throughput | GDH-TPI coupled enzyme counterscreen | shares compounds with FBA Mtb inh | inhibition, % at 1 µM | hit rate 81% among 5,600; in the data active = inhibition above about 10%
GDH-TPI DR = GDH-TPI coupling enzyme inhibitors, dose response, artefact control for M. tuberculosis FBA inhibitor project, biochemical, fluorescence, IC50; GDH-TPI coupled enzyme assay, artifact counterscreen; IC50, µM; AID 652145, 2013; shares compounds with FBA Mtb inh; hit rate 79% among 170; call rule not given here
A number is an active result; . = inactive; / = no result given; + = active, no number. Rule as the data show it, unless noted: active = inhibition above about 27%; inactive = the rest.

SMILES	GDH-TPI counter-1	TcdB inh	Yp Topo-I inh	PrPC surface inh	FBA Mtb inh	Mtb FBA inh conf	GDH-TPI counter-2	others
COc1cccc(-c2c(C(=O)O)cc(O)c3ccc(OC)cc23)c1	.	.	.	.	34	.	.
CS(=O)(=O)c1ccc(Cl)c(C(=O)NC2CCSc3ccccc32)c1 (configuration not stated)	.	.	.	.	63.8	.	.
Cn1c(=O)c2cc(NC(=O)NCc3ccc(F)cc3)ccc2n1Cc1cccc(C(F)(F)F)c1	.	.	.	.	98.3	152.2	139.1
Cc1cccn2c(=O)c3cc(C(=O)NC4CCCCC4)c(=N)n(CCN4CCOCC4)c3nc12	.	.	.	.	67	43	41
CCc1ccc(N=C2NC(=O)/C(=C/c3cc(OC)c(OC)c(OC)c3)S2)cc1	.	.	.	.	.	/	/
COc1ccc(-c2nnc(-c3cccnc3)o2)cc1	.	/	.	.	83	154	126
CC1(C)CC(=O)C2=C(C1)N(CCN1CCOCC1)C1=C(C(=O)CC(C)(C)C1)C2c1ccc(Cl)cc1	.	.	.	.	35.9	.	.	GDH-TPI DR=4.61
O=C(NCC1CCCO1)C1CCC(N2C(=O)c3ccccc3C2=O)CC1 (configuration not stated)	.	/	.	.	.	/	/
CS(=O)(=O)c1ccc(-c2sc3cc4c(cc3c2C(=O)NN2CCOCC2)OCO4)cc1	37	.	.	.	48	104	85
CCS(=O)(=O)N1N=C(c2ccc(NS(C)(=O)=O)cc2)CC1c1ccccc1 (configuration not stated)	.	/	.	.	109	.	.	GDH-TPI DR=0.98
O=C(COc1ccc2c3c(c(=O)oc2c1)CCCC3)NCCN1CCOCC1	.	.	.	/	48	.	.
Cn1c2ccccc2c(=O)c2ccc(C#CC3(N)CCCCC3)cc21	.	.	.	.	92	35	19
CCOc1c2ccc(C(=O)NCc3ccc(OC(F)(F)F)cc3)cc2nn1CC	.	.	.	.	.	/	/
CCOc1ccc(S(=O)(=O)N2CCOCC2)cc1NC(=O)C1=COCCO1	.	.	.	.	.	/	/
Cc1cc(C=C(C#N)C#N)c(C)n1-c1ccccc1	.	/	.	.	.	/	/
CC(C)CC#Cc1ccc2c(c1)O[C@@H](CN(C)C(=O)C1CCC1)[C@@H](C)CN([C@@H](C)CO)S2(=O)=O	/	.	/	/	/	/	/
COCCCn1c(=N)c(C(N)=S)cc2c(=O)n3cccc(C)c3nc21	.	.	.	.	73	57	42
CCCC(=O)N1CCC2(CC1)CN(C(=O)Nc1c(C)noc1C)[C@@H](CO)c1c2c2ccc(OC)cc2n1C	/	.	/	/	/	/	/
CC1(C(=O)NCC2CC2)Cc2c(-c3ccc4c(c3)OCO4)ccnc2O1 (configuration not stated)	.	.	.	.	88	76	51
O=[N+]([O-])c1ccccc1S(=O)(=O)N1CCCC(C(F)(F)F)C1 (configuration not stated)	.	.	.	.	41	46	39
O=C(c1cnccn1)N(c1ccccc1)C1(C(=O)NC2CCCCC2)CCCCC1	.	/	.	.	30	29	18
Cc1noc(C)c1NC(=O)N(C)C[C@@H]1Oc2ccc(N(C)C)cc2CC(=O)N([C@H](C)CO)C[C@H]1C	/	.	/	/	/	/	/
CO[C@H]1CN(C)C(=O)c2cc(NS(C)(=O)=O)ccc2OC[C@@H](C)NC[C@@H]1C	/	.	/	/	/	/	/
O=C(Nc1ccccc1F)N[C@H]1CC[C@@H](CCNC(=O)C2CCCCC2)O[C@H]1CO	/	.	/	/	/	/	/
CC1CCN(C(=O)COC(=O)c2n[nH]c3ccccc23)CC1	.	/	.	.	.	/	/
COc1ccccc1-c1ccc2c(c1)O[C@@H](CN(C)S(=O)(=O)c1ccc(F)cc1)[C@@H](C)CN([C@@H](C)CO)S2(=O)=O	/	.	/	/	/	/	/
C[C@H]1CN([C@@H](C)CO)C(=O)Cc2cc(NC(=O)C3CC3)ccc2O[C@H]1CN(C)C	/	.	/	/	/	/	/
O=[N+]([O-])c1ccc(-c2csc(N/N=C/c3cccnc3)n2)cc1	.	.	.	.	.	/	/
COC(=O)c1c(-c2ccc(N(C)C)cc2)sc2ccc(OC)cc12	.	.	.	.	89	+	158
